# Most compounds without a hit are left out; they make up all but 7.3% or so of the library.
# HCV inhibitor = HCV inhibition. Potency, µM (doses to about 41.8 µM), hits mostly inhibitors. Huh7.5.1 HCVcc-Cre infection, luciferase reporter, 44 h. hit rate 3.4% among 340,000. AID 651820; active = well fitted inhibition curve with a large enough effect; inconclusive = small, poorly fitted or top-dose-only effect, or another doubt; inactive = no such curve, though single readings can be large or run the other way
#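 1,000 cells/well; 4 h culture; + compound; + HCVcc-Cre (~0.5 moi); 44 h; luciferase substrate, RT 15 min; read 15 sec.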
# HCMV antiviral = inhibitors of human cytomegalovirus | activity change, negative = inhibition, % at 57.5 µM | AID 1259415 | hit rate 4.5% among 410,000 | HFF cells, HCMV-luciferase reporter, 72 h; hits give low values; in the data active = activity change below about -60%; inconclusive = no clear call, values can overlap the other calls; inactive = above about -39%
#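 Two compound doses tested in HFFs infected with HCMV-luciferase, MOI 1 PFU/cell, 72 h at 37C. Lysate luminescence read with OneGlo; data normalized against buffer-only and 10uM Salinomycin inhibitor controls.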
# VACV mCherry inh = vaccinia inhibition (mCherry reporter); Potency, µM (highest dose often 36.5 µM), usual class: inhibitors; AID 720579; hit rate 0.63% among 310,000; Vaccinia virus mCherry reporter infection, fluorescence; calls by dose curve; tested in A549 cells; also: nearly all actives have a fitted effect of over 35% in size
# VACV Venus inh = inhibitors of vaccinia virus (Venus reporter). hit rate 0.46% among 330,000. Potency, µM (series often up to 36.5 µM), most hits filed as inhibitors. Vaccinia virus Venus reporter expression, fluorescence. AID 720580; calls by dose curve; tested in A549 cells; also: nearly all actives have a fitted effect of over 30% in size
# FMDV inh = antivirals against foot and mouth disease virus; AID 1159524; Potency, µM (series often up to 57.9 µM), hits mostly inhibitors; FMDV antiviral cell-based qHTS; hit rate 1.2% among 410,000; calls by dose curve; tested in HEK293T cells; also: read-out not given here; nearly all actives have a fitted effect of over 45% in size
# A number is an active result; – = inactive; ? = inconclusive; · = no result given; + = active, no number; [ ] = remark or other dose.
SMILES,HCV inhibitor,HCMV antiviral,VACV mCherry inh,VACV Venus inh,FMDV inh
COc1ccc(N2N=NN(C(C)C)C2=C(Cl)c2nnnn2-c2ccc(OC)cc2)cc1,?,–,–,–,–
CC1(C)CC(NC(=O)c2coc(=O)c(Br)c2)CC(C)(C)N1,–,–,·,–,32µM
CNC(=S)N1N=C(c2ccc(Br)cc2)CC1c1ccc(OC)cc1 (configuration not stated),10µM,–,–,–,–
CCc1ccccc1OCC(=O)Nc1cc(S(=O)(=O)N(CC)CC)ccc1N1CCOCC1,?,–,·,·,?
COc1ccc(-c2cn3nc(N4CCCC(C(=O)Nc5cc(C)ccc5C)C4)sc3n2)cc1 (configuration not stated),·,–,–,–,–
Cc1cc(C)cc(OCCn2ccnc2)c1,6.3µM,–,·,·,–
CCC1(C)NC(=O)N(/N=C/c2cc(OC)c(O)c(OC)c2)C1=O (configuration not stated),–,–,–,–,–
COc1ccc(-c2oc3c(OC)c(OC)c(OC)c(O)c3c(=O)c2OC)cc1OC,10µM,?,?,?,–
Cc1nn(Cc2ccc(C(=O)NN)o2)c(C)c1Cl,13µM,–,·,·,–
COc1cc(/C=C/c2ccnc3ccccc23)cc(OC)c1OC,·,·,–,–,·
CCCC1CCC(c2ccc(C(N)=O)cc2)CC1 (configuration not stated),–,–,·,–,–
COc1ccccc1C(=O)NC(CCSC)C(=O)OCC(=O)N1CCN(S(=O)(=O)c2ccc(C)cc2)CC1 (configuration not stated),–,–,–,–,?
CCn1c(NC(=O)c2ccccc2)nc2ccccc21,–,–,–,–,–
COc1ccc(CC2=C(O)c3ccccc3C(=O)C2=O)cc1,–,–,?,–,–
CCCOc1ccc(NC(=O)CC2C(=O)N(c3ccc(OC)cc3)C(=O)N2CCc2ccncc2)cc1 (configuration not stated),·,–,–,–,–
Cn1nc(C(=O)N2CCN(c3ccc(Cl)cc3)CC2)c2c1-c1ccccc1SC2,·,-71,–,–,–
Cc1nnc(NCc2ccc(F)cc2)c2c1nnn2Cc1ccccc1Cl,·,–,–,–,–
O=C(Nc1ccc(F)c(Cl)c1)c1cc(C2CCCN(S(=O)(=O)c3ccccc3)C2)on1 (configuration not stated),·,-69,–,–,–
Cc1cc2c(C)cc(=O)[nH]c2cc1NC(=O)CCl,11µM,–,·,·,?
CCN1C(=O)[C@H]2[C@@H](c3ccc(-c4ccc(F)cc4)c(OC)c3)N3CCC[C@@]3(C(=O)OC)[C@H]2C1=O,3.2µM,–,?,–,–
CCOc1ccc(-c2cc(C(=O)NCCCN3CCN(CC)CC3)c3ccccc3n2)cc1,8.9µM,–,·,·,–
O=C(C[N+]12CN3CN(CN(C3)C1)C2)c1ccc(Br)cc1,·,·,–,–,·
C#CCOCCOCCOCCNc1nc(N2CCN(C(=O)CCCCCCCCCCNC(=O)[C@H](CO)n3cc(CCCSC)nn3)CC2)nc(N2CCN(C(=O)CCCCCCCCCCNC(=O)[C@H](CCCCN)n3cc(CCO)nn3)CC2)n1,–,–,–,?,–
CCN(CC(=O)Nc1ccc(OC)cc1)C(=O)c1cc(S(=O)(=O)N(C)C)ccc1N1CCCC1,11µM,–,–,–,–
CCC(CO)Oc1cc(NCc2cccc(O)c2)c2ncn(C(C)C)c2c1 (configuration not stated),?,–,?,–,–
SMILES,HCV inhibitor,HCMV antiviral,VACV mCherry inh,VACV Venus inh,FMDV inh
Cc1ccc(-n2ncc3c(NCCC4=CCCCC4)ncnc32)cc1C,·,–,–,–,–
O=S(=O)(c1ccccc1F)N1CCN(c2nc(-c3cccs3)nc3ccccc23)CC1,·,·,–,–,·
Cc1nc(NC(=O)C2CC2)sc1C(=O)Nc1ccccc1Cl,?,-104.4,·,·,–
CCSc1nnc2c(n1)OC(c1ccc(OC)cc1OC)N(C(C)=O)c1ccccc1-2 (configuration not stated),·,-63,–,–,–
COc1ccc(-n2cc(-c3ccc4c(c3)OCO4)n(CC(=O)Nc3cc(Cl)ccc3C)c2=O)cc1,·,–,?,?,–
CN(C1CCCCC1)S(=O)(=O)c1ccc2c(c1)c(=O)c(C(=O)NCCc1ccc(Cl)cc1)cn2C,·,–,–,–,–
CC(C)Cc1nc(SCC(=O)NCC2CCCO2)c2c(=O)n(C)c(=O)n(C)c2n1 (configuration not stated),–,-78,·,·,–
CCn1c2ccccc2c2cc(NC(=O)c3cc(OC)cc(OC)c3)ccc21,?,-92,–,?,–
COc1ccc2oc(C(=O)Nc3ccc(S(=O)(=O)N(C)C4CCN(C)CC4)cc3)c(C)c2c1,11µM,-112,·,·,?
Cc1ccccc1CCNC(=O)C1CC(O)CN1C(=O)Nc1ccccc1 (configuration not stated),–,–,–,–,–
O=C(/C=C/c1ccccc1)NC(NC(=S)Nc1ccc(Cl)cc1)C(Cl)(Cl)Cl (configuration not stated),?,?,·,·,–
N#Cc1ccc(C(=O)Nc2cccc(S(=O)(=O)NC3=NCCC3)c2)cc1,–,–,–,–,–
CC(C)(C)c1cc2nc(NCCOc3ccccc3)ccn2n1,·,–,–,–,–
C[C@@H](Oc1ccccc1)c1nnn(Cc2ccccc2)c1-c1c([C@@H](C)Oc2ccccc2)nnn1Cc1ccccc1,–,-72,–,–,–
O=C(N/N=C/c1cc(Br)c(O)c(Br)c1O)c1ccc2c(c1)OCCO2,?,-82,?,?,–
O=C(Nc1cc(-c2nc3cc(Cl)ccc3o2)ccc1Cl)c1cc2ccccc2o1,·,–,–,–,–
CC1C(=O)C(C)(C)C(=O)OC1c1ccc([N+](=O)[O-])cc1 (configuration not stated),–,-104.0,·,·,–
COc1ccc(NC(=O)CN2CCN(CC(=O)Nc3ccccc3Cl)CC2)cc1Cl,–,–,–,–,39.8µM
CCC(CO)Oc1cc(NCc2cccc(OC)c2)c2ncn(C(C)C)c2c1 (configuration not stated),2µM,–,–,–,–
Cc1ccc(OCc2cc(C(=O)NCCc3cccnc3)no2)cc1C,?,–,·,·,–
CCN1C(=O)/C(=C\c2ccco2)C(C(=O)OC)=C1C,13µM,–,·,·,–
CC(C)Cn1cc(NC(=O)N2CCN(c3ccc(F)cc3)CC2)c2ccccc2c1=O,·,–,–,–,–
C[C@H]1[C@@H](NC(=O)Nc2ccc(Cl)cc2)CC[C@@]23CCCN2C(=O)CCC[C@@H]13,·,–,·,·,·
CNc1cc(-c2cccc(C(=O)N3CCOCC3)c2)ncn1,·,–,–,–,–
Cc1ccc(NC(=O)CSc2nc3ccccc3nc2N2CCOCC2)c(C)c1,?,-71,–,–,–
